# Experimental data: the supplement of paper PMC10646978
# ± gives the standard deviation.
# Tests used:
# Details in all cases: modulator concentration 10 µM
# [1] = tested on: RAW-Dual (murine macrophage reporter line); experiment: NF-kB reporter (SEAP) activity fold change vs agonist alone; higher = enhanced NF-kB activity
# Method in brief: (§1)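 Overnight stimulation with a PRR agonist followed pre-incubation for 1 hour at 37 °C with compound at 10 μM final. This was done in RAW-Dual murine macrophage reporter cells seeded at 50 000 per well in 384-well plates. NF-κB (SEAP, QUANTI-Blue absorbance at 620 nm) and IRF (Lucia luciferase, QUANTI-Luc luminescence) were read from the supernatant. Each reporter's fold change relative to the mean agonist-only control on the same plate was averaged over replicate plates.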
# [2] = tested on: RAW-Dual (murine macrophage reporter line); experiment: IRF reporter (Lucia luciferase) activity fold change vs agonist alone; higher = enhanced IRF activity
# Method in brief: as §1
# [3] = tested on: RAW-Dual (murine macrophage reporter line); experiment: viability score (confluency relative to resting cells, overnight) (fraction); higher = more viable, active = viable (0.7 or more)
# Method in brief: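 RAW-Dual macrophages in 384-well plates were treated overnight with compound at 10 μM final. IncuCyte imaging recorded confluency, and IncuCyte software built two confluency masks across every imaged well. The viability score expresses confluency relative to resting cells and was judged against a cutoff, which a compound met only if both masks exceeded 70% of resting cells.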
# [4] = agonist: CpG ODN 1826 0.5 ug/mL
Structure (SMILES),"NF-kB reporter [1, 4]",NF-kB reporter ([1]; agonist: LPS 0.1 ug/mL),NF-kB reporter ([1]; agonist: MPLA […]),IRF reporter ([2]; agonist: 3'3'-cGAMP 10 ug/mL),IRF reporter ([2]; agonist: LPS 0.1 ug/mL),IRF reporter ([2]; agonist: MPLA […]),viability score [3]
COC(c1ccccc1)(c1ccccc1)C(Oc1nc(C)cc(C)n1)C(=O)O (centres undefined) [Prestw-1497],0.986 ± 0.077,0.945 ± 0.07,0.936 ± 0.091,1.09 ± 0.052,1.31 ± 0.18,1.44 ± 0.32,1.05 (active)
Cc1cccc(Nc2ccccc2C(=O)O)c1C,0.847 ± 0.063,0.923 ± 0.13,0.962 ± 0.035,1.03 ± 0.075,1.03 ± 0.092,0.98 ± 0.089,0.999 (active)
Cc1cccc(Cn2cc(C=C3SC(=S)NC3=O)c3ccccc32)c1,0.681 ± 0.067,0.893 ± 0.043,1 ± 0.088,0.844 ± 0.045,0.955 ± 0.1,1.09 ± 0.17,1.02 (active)
Cc1cc(OCC(=O)Nc2ccccc2-c2ccccc2)ccc1Br,0.776 ± 0.073,0.888 ± 0.06,0.972 ± 0.099,1.03 ± 0.048,1.47 ± 0.087,1.55 ± 0.13,0.997 (active)
O=C(Oc1ccc(Cl)c2cccnc12)c1cccc(Cl)c1,0.981 ± 0.16,1.05 ± 0.093,0.926 ± 0.11,0.994 ± 0.032,1.41 ± 0.21,1.45 ± 0.15,1 (active)
Cc1cnc(Nc2ccc(OCCN3CCCC3)cc2)nc1Nc1cccc(S(=O)(=O)NC(C)(C)C)c1,0.769 ± 0.17,1.81 ± 0.14,2.74 ± 0.12,0.0927 ± 0.014,0.0391 ± 0.0087,0.064 ± 0.028,0.0864 (inactive)
COc1ccc(-c2cc(CNC(=O)c3c(F)cccc3F)no2)cc1,0.713 ± 0.041,0.742 ± 0.11,0.744 ± 0.042,0.878 ± 0.081,1.4 ± 0.22,1.72 ± 0.45,0.947 (active)
COc1ccc(CCn2c(C)c(C)n3c4c(=O)n(CCC(C)C)c(=O)n(C)c4nc23)cc1OC,0.95 ± 0.07,1.01 ± 0.12,1.15 ± 0.14,1.03 ± 0.048,1.37 ± 0.24,1.57 ± 0.44,0.95 (active)
CC(=O)n1cc(C=C(C)[N+](=O)[O-])c2ccccc21,1.07 ± 0.091,0.607 ± 0.079,0.419 ± 0.055,0.445 ± 0.015,0.297 ± 0.11,0.183 ± 0.067,0.861 (active)
CCSc1nc(-c2cccs2)cc(C(F)(F)F)c1C#N,0.77 ± 0.078,1.05 ± 0.069,1.66 ± 0.063,0.904 ± 0.13,1.18 ± 0.12,1.9 ± 0.25,0.999 (active)
O=C(CN1CCCCC1)NN=Cc1ccccc1OCc1ccccc1,0.948 ± 0.08,1.01 ± 0.1,0.927 ± 0.04,0.99 ± 0.1,1.02 ± 0.082,1.14 ± 0.18,0.995 (active)
Oc1ccccc1-c1cc(C(F)(F)F)on1,1.02 ± 0.08,0.982 ± 0.068,0.956 ± 0.096,0.349 ± 0.023,1.06 ± 0.066,1.12 ± 0.1,0.361 (inactive)
Cc1ccc(C=CC(=O)O)cc1S(=O)(=O)NCCO,1.04 ± 0.2,0.884 ± 0.075,1.05 ± 0.095,0.988 ± 0.077,1.16 ± 0.2,0.979 ± 0.32,0.984 (active)
CC(C)Cc1ccc(C(C)C(=O)O)cc1.NCCCC[C@H](N)C(=O)O (centres undefined),1.11 ± 0.26,0.97 ± 0.05,0.963 ± 0.064,0.903 ± 0.032,1.47 ± 0.16,1.41 ± 0.18,0.536 (inactive)
Cl.NCc1ccc(S(N)(=O)=O)cc1,0.998 ± 0.097,0.965 ± 0.047,0.998 ± 0.078,0.964 ± 0.058,0.962 ± 0.038,0.928 ± 0.13,1 (active)
CC(NC(=O)COc1ccc(C=NNC(=O)c2ccccc2O)cc1)c1ccccc1 (centres undefined),1.05 ± 0.13,1.03 ± 0.065,1.02 ± 0.061,0.985 ± 0.028,1.63 ± 0.23,1.2 ± 0.1,1.01 (active)
COc1ccccc1-c1noc(C2CN(S(=O)(=O)N(C)C)C2)n1,0.972 ± 0.051,0.982 ± 0.083,1.29 ± 0.09,1.02 ± 0.047,1.27 ± 0.26,1.54 ± 0.51,0.993 (active)
CC1(C)COC(=O)C1=NNc1ccc([N+](=O)[O-])cc1,1.02 ± 0.1,1.09 ± 0.073,1.03 ± 0.039,1.03 ± 0.21,1.05 ± 0.13,1.18 ± 0.1,0.998 (active)
NCCNc1ccc(NCCN)c2c1C(=O)c1ccncc1C2=O.O=C(O)/C=C\C(=O)O.O=C(O)/C=C\C(=O)O,0.917 ± 0.04,1 ± 0.085,1.13 ± 0.066,1.02 ± 0.049,1.36 ± 0.29,1.66 ± 0.55,0.97 (active)
COc1ccc(C(=O)OCCCN2C(=O)c3ccccc3C2=O)cc1,0.926 ± 0.15,0.986 ± 0.093,0.916 ± 0.071,0.967 ± 0.036,1.26 ± 0.13,1.41 ± 0.2,1 (active)
OCC(CO)N[C@H]1C[C@](O)(CO)[C@@H](O)[C@H](O)[C@H]1O,0.913 ± 0.054,0.924 ± 0.074,0.916 ± 0.046,0.908 ± 0.058,1.04 ± 0.065,0.884 ± 0.07,1 (active)
COc1ccc(S(=O)(=O)Nc2ccc(Oc3ccccc3)cc2)cc1,1.04 ± 0.18,1.02 ± 0.11,2.55 ± 1.5,0.972 ± 0.033,1.17 ± 0.13,1.21 ± 0.2,1.01 (active)
O=C(Oc1ccc(C=Nc2ccc([N+](=O)[O-])cc2)cc1)c1ccccc1,0.769 ± 0.061,0.967 ± 0.089,0.978 ± 0.056,0.713 ± 0.025,0.985 ± 0.12,1.12 ± 0.29,0.998 (active)
CCC(=O)N1c2ccccc2NC2=C(C(=O)CC(c3ccccc3F)C2)C1c1ccc(C)cc1 (centres undefined),1.02 ± 0.12,1.07 ± 0.079,1 ± 0.064,0.985 ± 0.043,1.35 ± 0.3,1.07 ± 0.072,1.01 (active)
Cc1c(C)c2c(c(C)c1O)CCC(C)(CCCC(C)CCCC(C)CCCC(C)C)O2 (centres undefined),1.02 ± 0.085,0.997 ± 0.052,1.06 ± 0.023,0.92 ± 0.057,0.965 ± 0.13,0.994 ± 0.1,0.987 (active)
CC(C)(C)c1ccc(-c2nc(-c3cccc([N+](=O)[O-])c3)no2)cc1,1.06 ± 0.1,0.972 ± 0.091,0.964 ± 0.025,1.02 ± 0.071,1.01 ± 0.098,1.05 ± 0.17,0.995 (active)
COc1ccc(Cl)c(Nc2nc3ccccc3nc2NS(=O)(=O)c2cccc(NC(=O)C(C)(C)N)c2)c1,0.841 ± 0.23,1.05 ± 0.12,1.11 ± 0.087,0.221 ± 0.013,1.21 ± 0.13,1.32 ± 0.3,0.592 (inactive)
